In all, about 16,000 compounds went through this assay and about 2,600 (16%) were called active. Another 20% or so got no clear call; they are omitted. Calls come from the whole dose curve; as a rule, active = well fitted curve in the direction sought with a large enough effect; inconclusive = small, poorly fitted or top-dose-only effect, or effect the other way; inactive = no such curve, though single readings can be large or run the other way. A selection follows. More than one record can exist for a structure, and the calls need not agree. Square brackets hold non-standard residues; d marks the D form. Peptide text beside a SMILES is read from it. * marks the point of attachment. ξ: configuration not given here. Cbz = O=C(OCc1ccccc1)*; ξA = CC(N)C(=O)O
Target: Cytochrome P450 2D6 (Homo sapiens) (UniProt P10635)
Sequence (P10635 whole entry, looked up): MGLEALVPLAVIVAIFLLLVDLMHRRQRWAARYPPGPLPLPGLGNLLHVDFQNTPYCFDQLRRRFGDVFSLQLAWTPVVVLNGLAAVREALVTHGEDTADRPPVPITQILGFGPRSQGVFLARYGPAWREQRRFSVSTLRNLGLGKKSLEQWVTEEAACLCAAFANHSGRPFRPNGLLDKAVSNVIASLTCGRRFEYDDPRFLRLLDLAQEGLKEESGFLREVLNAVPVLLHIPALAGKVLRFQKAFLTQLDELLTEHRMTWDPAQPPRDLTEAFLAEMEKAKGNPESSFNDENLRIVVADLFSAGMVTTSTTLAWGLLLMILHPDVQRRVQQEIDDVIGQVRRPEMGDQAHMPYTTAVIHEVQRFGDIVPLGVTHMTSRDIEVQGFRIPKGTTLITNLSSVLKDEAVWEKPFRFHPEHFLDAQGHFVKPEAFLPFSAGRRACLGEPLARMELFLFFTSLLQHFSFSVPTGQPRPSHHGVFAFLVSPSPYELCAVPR
Experiment: Cytochrome panel assay with activity outcomes
Conditions: recombinant CYP, pro-luciferin dealkylation, luminescence, p450-cyp2d6; series mostly up to 57.1 µM; activity, negative = inhibition: at the top concentration
% is set by controls: 0 for no effect and ±100 for the full control effect.

| SMILES | activity, negative = inhibition | AC50 |
| --- | --- | --- |
| O=C(Cc1ccccc1)NC(NCCc1ccccc1)C(Cl)(Cl)Cl (configuration not stated) |  | 14.1 µM (active) |
| CN(C)C(=O)c1ccc(-c2ccc3ncnc(NCCN4CCOCC4)c3c2)cc1 | -3.71% (inactive) |  |
| CCN1C(=O)C(CC(=O)Nc2ccc(OC)cc2)N(Cc2cccnc2)C1=S (configuration not stated) | -21.7% (inactive) |  |
| Cc1nn(C)c(Cl)c1S(=O)(=O)N[C@@H](c1ccccc1)[C@]1(C)C[C@H]1[C@@H](C)C(=O)Nc1ccc2ccccc2c1 | 6.42% (inactive) |  |
| COc1cccc(Nc2ncc3nc(-c4cc(F)cc(F)c4)c(=O)n(CCC#N)c3n2)c1 | -5.95% (inactive) |  |
| COc1ncnc(NS(=O)(=O)c2ccc(N)cc2)c1OC | -2.5% [at 25.6 µM] (inactive) |  |
| COc1ccc(-n2nc3cc(C)c(NC(=S)NC(=O)c4ccccc4C)cc3n2)cc1 | 6.83% (inactive) |  |
| O=C(NCc1ccc2c(c1)OCO2)C1CC(c2cccc(Br)c2)=NO1 (configuration not stated) |  | 0.891 µM (active) |
| COCC1C2CC[C@H]3C(OCc4ccc(F)cc4C(F)(F)F)OC[C@]4(C)[C@H]3C2=C(CN4C(=O)OC(C)(C)C)[C@H](C)C1COC (some centres not stated) | -9.86% (inactive) |  |
| CCOc1ccc(CC(=O)C2C(=O)CCCC2=O)cc1OCC | -15.5% (inactive) |  |
| COc1ccc(/C(C)=N/NC(=O)c2ccc(CSc3cccc4cccnc34)cc2)cc1OC | -9.22% (inactive) |  |
| Cc1ccc(C(=O)N/N=C/c2sc(=O)n(Cc3cccc(C(=O)O)c3)c2Cl)cc1 | 12.6% (inactive) |  |
| CCc1ccc(C(=O)CN(C#N)c2nc(C)cc(C)n2)cc1 |  | 6.31 µM (active) |
| CCOC(=O)[C@H](N)/C=C(\C)CP(=O)(O)O |  | 2 µM (active) |
| O=C(O)CCCCCn1c(SCC(=O)N2CCCC2)nc2ccsc2c1=O | 3.57% (inactive) |  |
| CC(=O)N[C@@H](CC(=O)O)C(=O)O | -0.495% [at 25.6 µM] (inactive) |  |
| Cc1nc(-c2cccnc2)sc1C(=O)Nc1ccc(F)cc1F | -13.3% (inactive) |  |
| CC(=O)N1CCC2(CC1)CN(C(c1ccccc1)c1ccccc1)C2 | 13.1% (inactive) |  |
| COC(=O)CNC(=O)C(C)NC(=O)CNC(=O)OCc1ccccc1 (stereo not drawn) (Cbz-Gly-[ξA]-Gly-OMe) | 25.8% (inactive) |  |
| O=C(Oc1c(Br)cc(C(=S)N2CCOCC2)cc1Br)c1ccc(Cl)cc1 | -11.2% (inactive) |  |
| CC(C)=CC(=O)OCC(=O)Nc1ncc(Cl)c(C)c1Cl | -38.3% (inactive) |  |
| COc1ccc2c(c1OC)C(=O)N(C(C)C(=O)O)C2=O (configuration not stated) | 25.2% (inactive) |  |
| CC(C)N(CCNC(=O)C1CCN(S(=O)(=O)N2CCOCC2)CC1)Cc1ccccc1 | -20.1% (inactive) |  |
| CC(C)C(O)(C#CCN1CCCC1)c1ccccc1 (configuration not stated) |  | 14.1 µM (active) |
| CN(C)c1ccnc(Oc2ccc(Cl)cc2)c1C#N |  | 5.01 µM (active) |
| CCc1c(O)c2c(c(O)c1C(C)=O)C(=O)c1c(cc(O)c(C(=O)O)c1C(=O)O)C2=O | 0.869% [at 11.4 µM] (inactive) |  |

| SMILES | activity, negative = inhibition | AC50 |
| --- | --- | --- |
| COC(=O)N1CCC2(CC1)CN(C(=O)Nc1ccc(OC)cc1)C2 | -6.61% (inactive) |  |
| CCCCC(=O)N/N=C(\C)CC(=O)Nc1cc(Cl)ccc1OC | -15.1% (inactive) |  |
| O=C(CCl)Nc1ccc(Oc2cnc3ccccc3n2)cc1 |  | inactive |
| O=C(Nc1ccc(S(=O)(=O)N2CCCCC2)cc1)c1ccc(CN2CCc3ccccc3C2)cc1 |  | 0.251 µM (active) |
| CS(=O)(=O)N1CCCC(C(=O)N2CCc3ccccc3C2)C1 (configuration not stated) | -9.11% (inactive) |  |
| CN(C)S(=O)(=O)Oc1cccc(C(=O)Nc2ccc(Cl)c(Cl)c2)c1 |  | inactive |
| Cc1ccc(-c2cc(C(=O)NCc3ccco3)c3ccccc3n2)s1 | -16.4% (inactive) |  |
| Nc1ncnc2c1nc(Sc1ccc(Cl)cc1)n2[C@@H]1O[C@H]2COP(=O)(O)O[C@@H]2[C@H]1O | -5.59% (inactive) |  |
| O=c1[nH]c2ccccc2c2ccccc12 | 6.83% (inactive) |  |
| OC[C@H]1NC[C@H](O)[C@@H](O)[C@H]1O | 1.77% (inactive) |  |
| O=C(N/N=C\c1cn(-c2ccccc2)nc1-c1ccccc1)c1ccc(Br)o1 | 11.4% (inactive) |  |
| COc1ccc2c(c1OC)C(=O)OC2Nc1ncccc1C (configuration not stated) | -10.4% (inactive) |  |
| O=C(NC1CCCC1)C(c1ccsc1)N(Cc1ccccc1)C(=O)Cc1cccs1 (configuration not stated) |  | 12.6 µM (active) |
| C=CC1=C[C@@H](O)C2OC2C12OCCCO2 (some centres not stated) | -1.06% [at 11.4 µM] (inactive) |  |
| Cc1ccc(OC[C@H](O)[C@H](C)NC(C)C)c2c1CCC2 |  | 15.8 µM (active) and inactive |
| CCCCNC(=O)NC1C(NC(=O)NCCCC)N(C)C(=O)N1C (configuration not stated) |  | inactive |
| CCOC(=O)c1sc(NC(=O)CSc2nc(C)cc(C)n2)c(C#N)c1C | -15.9% (inactive) |  |
| O=C(NCc1n[nH]c(=S)n1-c1cccc(Cl)c1)c1ccc(S(=O)(=O)N2CCCC2)cc1 | 4.31% (inactive) |  |
| NC(N)=N[C@@H]1C(O)[C@H](N=C(N)N)[C@@H](O)C(O)[C@H]1O (some centres not stated) | 4.19% [at 11.4 µM] (inactive) |  |
| COc1ccc2c(c1)OC1=C(C(=O)CCC1)C2C1=C(O)CCCC1=O (configuration not stated) | -11.1% (inactive) |  |
| Cc1noc(C)c1C(=O)N1CCC2(CC1)CN(c1ncccn1)C2 | 4.38% (inactive) |  |
| Cc1ccccc1-n1nc2c(c1NC(=O)c1c(-c3ccccc3Cl)noc1C)CSC2 | 0.2% (inactive) |  |
| O=C(O)/C=C\C(=O)Nc1ccc2c(c1)-c1ccccc1C2 | 8.73% [at 11.4 µM] (inactive) |  |
| CC(=O)c1cccc(NC=C2C(=O)OC3(CCCCC3)OC2=O)c1 | 15.4% (inactive) |  |
| NCCNS(=O)(=O)c1ccc(N)cc1 | 1.63% [at 11.4 µM] (inactive) |  |
| CCc1c(C)sc(NC(=O)OC)c1C(N)=O |  | inactive |
